The record followed here is PubChem BioAssay (NCATS).

Molecules are shown by their SMILES. Several values for one entry are separate records, joined by “and”; a condition that tells them apart may be missing. Identical values can stand only once. Values without a mark were called inactive. Activity calls are given as the source filed them. No rule for the calls is given here.
Also: 0% is about no effect.

The first test deals with Nuclear receptor subfamily 1 group I member 2 (Rattus norvegicus) (UniProt Q9R1A7). In words: qHTS assay for small molecule activators of the rat pregnane X receptor (rPXR) signaling pathway (AID 651751). The conditions noted are these: rPXR reporter cells, luciferase (One-Glo), 24 h. On the technique in general: In qHTS, concentration-response curves come from the screen itself.
Nuclear receptor subfamily 1 group I member 2 (Rattus norvegicus), sequence (Q9R1A7 whole entry, looked up): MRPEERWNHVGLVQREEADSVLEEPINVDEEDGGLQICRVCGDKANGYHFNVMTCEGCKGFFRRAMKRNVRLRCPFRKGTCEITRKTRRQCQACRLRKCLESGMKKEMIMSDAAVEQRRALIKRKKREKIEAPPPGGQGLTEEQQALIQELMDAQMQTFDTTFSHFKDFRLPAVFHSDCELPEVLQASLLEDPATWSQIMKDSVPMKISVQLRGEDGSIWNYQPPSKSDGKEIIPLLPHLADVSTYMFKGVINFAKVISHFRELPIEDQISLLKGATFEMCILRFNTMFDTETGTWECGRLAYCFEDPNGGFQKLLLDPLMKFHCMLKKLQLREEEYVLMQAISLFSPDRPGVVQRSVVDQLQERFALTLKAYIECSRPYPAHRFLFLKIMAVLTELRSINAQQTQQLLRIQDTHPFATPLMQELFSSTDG
For the compound `CN(C)CCC(c1ccccc1)c1ccccn1` (stereo not drawn), the max response is 2.3%. Still for that read-out and setting: next, `O=C(O)Cc1cccc2ccccc12`: -1.12% and -1.15%; `O=C(O)c1cc(-c2ccccc2)nc2ccccc12`: -0.78%.

In the case of `O=c1cc(-c2ccccc2)oc2cc(O)cc(O)c12`, the max response is -2.91%. Still for that read-out and setting: the figure for `O=C(O)c1cc(O)c2c(c1)C(=O)c1cccc(O)c1C2=O` is -2.8%. Regarding `O=c1c(O)c(-c2ccc(O)cc2)oc2cc(O)cc(O)c12`, the max response was 0.424% and -1.67%.

As for `CC(=O)c1ccc(S(=O)(=O)NC(=O)NC2CCCCC2)cc1`, the max response is -0.823% and -0.02%. Still for that read-out and setting: the figure for `O=c1cc(-c2ccc(O)cc2)oc2cc(O)cc(O)c12` is -6.83% and -1.04%. On the same count and under the same terms, the figure for `O=c1c(-c2ccc(O)cc2)coc2cc(O)ccc12` is 6.21% and 11.9%.

System in a further test: not listed separately
In words: qHTS assay for small molecule activators of the human pregnane X receptor (PXR) signaling pathway (AID 720659). As to conditions: DPX-2 HepG2 CYP3A4-luciferase, 24 h; series mostly up to 92.3 µM; activation: at the top concentration.
Turning to `CC1=C(/C=C/C(C)=C/C=C/C(C)=C/C(=O)Nc2ccc(O)cc2)C(C)(C)CCC1`, the “activation” value is -7.53%. Same read-out and setting: the figure for `CN(C)CCC(c1ccccc1)c1ccccn1` (stereo not drawn) is -4.02%. For `O=C(O)Cc1cccc2ccccc12`, the compound was called inactive. With `O=C(O)c1cc(-c2ccccc2)nc2ccccc12`, the “activation” value was 24.2%. Take `CC(=O)O[C@]1(C(C)=O)CC[C@H]2[C@@H]3C=C(Cl)C4=CC(=O)[C@@H]5C[C@@H]5[C@]4(C)[C@H]3CC[C@@]21C`: the compound was classed as inactive.

For the compound `O=C(O)c1cc(O)c2c(c1)C(=O)c1cccc(O)c1C2=O`, the “activation” value was -7.46%.

Turning to `CC(=O)c1ccc(S(=O)(=O)NC(=O)NC2CCCCC2)cc1`, the result was inactive. Still for that read-out and setting: next, `CCn1cc(C(=O)O)c(=O)c2ccc(C)nc21`: “inactive”. As to `CC(=O)N[C@@H](CS)C(=O)O`, the “activation” value was -1.42%.
